Results with a measured potency or affinity are listed apart. Active and inactive are the calls of the source. The rule behind the calls is not given here.

The assay can be described thus: cytotoxicity in HEK293 cells, dose response, cytotoxicity control, cell-based, plate reader, cherry-pick (AID 651899).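 Note: cells exposed to compound for 48 hours.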 The conditions noted are these: series mostly up to 26 µM.
For the compound `Cc1nc2nc(SCC(=O)NCc3ccco3)nn2c(C)c1Cc1c(F)cccc1Cl`, the result was inactive.
The same measure for `Cn1ncc2cc3c(Nc4ccc(Cl)cc4)cccc3nc21`: “inactive”; for `CSc1ccc(S(=O)(=O)N2CCC(C(=O)Nc3cccnc3)CC2)cc1`: “inactive”.
The value for `CCC(CO)[n+]1c(C)cc(/C=C2\Sc3ccccc3N2Cc2ccccc2)cc1C` (configuration not stated) was “inactive”.
The same measure for `Cc1cc(/C=C(/C#N)C(=O)Nc2ccccc2)c(C)n1-c1cccnc1`: “inactive”; for `CC(=O)N1CC[C@@H]2[C@@H](CO)N(C)c3ccc(-c4ccccc4)cc3[C@@H]21`: “inactive”.
On to `Cc1c(OC(C)C(=O)NCC2CCC(C(=O)O)CC2)ccc2c1oc(=O)c1ccccc12` (configuration not stated), for which the compound was classed as inactive.
The same measure for `CN1c2ccc(-c3cccc(C#N)c3)cc2[C@H]2[C@H](CCN2C(=O)CC2CC2)[C@H]1CO`: “inactive”; for `Cc1nc(-c2cccnc2)sc1C(=O)Nc1cccc(C(F)(F)F)c1`: “inactive”; for `CO[C@H]1CN(C)C(=O)c2ccc(NC(C)=O)cc2OC[C@@H](C)N(C(=O)c2ccc(F)cc2)C[C@H]1C`: “inactive”.
The same measure for `COCCN1C(=O)c2ccc(C(=O)Nc3cccnc3)cc2C1=O`: “inactive”; for `CN1c2ccc(-c3cccc(F)c3)cc2[C@H]2[C@H](CCN2C(=O)c2ccncc2)[C@H]1CO`: “inactive”.
The value for `CO[C@H]1CN(C)C(=O)c2ccc(NC(C)=O)cc2OC[C@@H](C)N(C(=O)C2CCCCC2)C[C@H]1C` was “inactive”; that for `CC(=O)Nc1ccc2nc(-c3cccnc3)[nH]c2c1` was “inactive”.
On to `C[C@H](CO)N1C[C@H](C)[C@@H](CN(C)Cc2ccc3c(c2)OCO3)Oc2ccc(NC(=O)Cn3cnnn3)cc2CC1=O`, for which the outcome was inactive.
For the compound `CC(=O)c1ccc(NC(=O)CN2CCN(c3ccccc3)CC2)cc1`, the outcome was inactive.
The same measure for `CCC(=O)N1CC[C@@H]2[C@H]1c1cc(-c3cccc(F)c3)ccc1N(C)[C@@H]2CO`: “inactive”; for `O=C(NCc1ccco1)c1ccc(-c2ccc3nccn3c2)cc1`: “inactive”.
Take `COc1ccc(-c2ccc3c(c2)C2CC3CCN2)cc1` (configuration not stated): the call was inactive.
As to `CC(=O)c1ccc(N2CCN(C(=O)c3ccc4nc[nH]c4c3)CC2)cc1`, the compound was classed as inactive.
The value for `CN1c2ccc(-c3ccccc3)cc2[C@H]2[C@H](CCN2C(=O)Cc2ccccn2)[C@H]1CO` was “inactive”; that for `O=C(Nc1ccc2c(c1)[C@H]1C[C@@H](CC(=O)N3CCc4ccccc4C3)O[C@H](CO)[C@H]1O2)c1cccnc1` was “inactive”.

(Values after PubChem BioAssay AID651899 (Broad Institute, 2012).)
